ELG1 repair inh – blocks ELG1-dependent DNA repair in HEK293T cells; HEK293T ELG1-luciferase reporter, luminescence, 16 h; DNA damage induced by 5-fluorouridine; Potency, µM (highest dose often 46.1 µM), for the others: at the top dose activity change, negative = inhibition, usual class: inhibitors; 2.3% of 330,000 active; AID 504467; further: on the % scale 0 is the no-effect control and ±100 the full control effect; nearly all actives have a fitted effect of over 55% in size
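Cells (2,000 per well) received 5-fluorouridine plus test compound or DMSO and were incubated 16 hr at 37 °C, 5% CO2. Luciferase activity was read by luminescence 30 min after ONE-Glo addition; signal suppression marked inhibition of damage-induced ELG1 function.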
ELG1 genotox – genotoxicity induction in ELG1-luciferase HEK293T cells; HEK293T ELG1-luciferase reporter, luminescence, 16 h; Potency, µM (top dose mostly 46 µM), for inactives: at the highest dose activity change, positive = activation, most hits filed as activators; 1.3% of 330,000 active; AID 504466; further: % of control where 0% means no effect; nearly all actives have a fitted effect of over 60% in size
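Step 1: seed 2,000 HEK293T ELG1-luciferase cells per well. Step 2: add compound or DMSO, incubate 16 hr at 37 °C. Step 3: ONE-Glo, 30 min at room temperature, read luminescence.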
SMN2 splice enh – enhancers of SMN2 splice variant expression. HEK293 SMN2-luciferase splicing reporter, luminescence, 30-36 h. Potency, µM (highest dose often 46.1 µM), for inactives: at the highest dose activity change, positive = activation, usual class: activators. 2.8% of 210,000 active; further: % of control where 0% means no effect; nearly all actives have a fitted effect of over 55% in size
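HEK293 cells carry an SMN2 minigene-luciferase reporter in which exon 7 inclusion puts luciferase in frame. Cells were seeded at 2000 cells/well, attached for 10-12 hours, then exposed to compounds for 30-36 hours at 37C before ONE-Glo luminescence.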
NPC1 prom act – activates the NPC1 promoter; AID 485313; 2.4% of 320,000 active; Huh7 NPC1 promoter luciferase reporter, 24 h; Potency, µM (highest dose often 9.22 µM), for the others: top-dose activation, hits mostly activators; further: % of control where 0% means no effect; nearly all actives have a fitted effect of over 60% in size
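Cells: Huh7 expressing luciferase under the NPC1 promoter, 1500/well. Seeded 2 h, compound added, incubated 24 h at 37 °C. Luciferase reagent, 10 min ambient, then luminescence.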
FLuc modulator – inhibits or activates purified firefly luciferase, miR-21 counter-screen; P08659; purified FLuc, Km substrates, luminescence inhibition; Potency, µM (doses to about 57.5 µM), for inactives: at the top dose activity change, negative = inhibition, most hits filed as inhibitors; 6.9% of 360,000 active; AID 588342;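 further: plate controls were vehicle for no effect and reference inhibitor for full effect; nearly all actives have a fitted effect of over 55% in size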
Target sequence (P08659 whole entry, looked up): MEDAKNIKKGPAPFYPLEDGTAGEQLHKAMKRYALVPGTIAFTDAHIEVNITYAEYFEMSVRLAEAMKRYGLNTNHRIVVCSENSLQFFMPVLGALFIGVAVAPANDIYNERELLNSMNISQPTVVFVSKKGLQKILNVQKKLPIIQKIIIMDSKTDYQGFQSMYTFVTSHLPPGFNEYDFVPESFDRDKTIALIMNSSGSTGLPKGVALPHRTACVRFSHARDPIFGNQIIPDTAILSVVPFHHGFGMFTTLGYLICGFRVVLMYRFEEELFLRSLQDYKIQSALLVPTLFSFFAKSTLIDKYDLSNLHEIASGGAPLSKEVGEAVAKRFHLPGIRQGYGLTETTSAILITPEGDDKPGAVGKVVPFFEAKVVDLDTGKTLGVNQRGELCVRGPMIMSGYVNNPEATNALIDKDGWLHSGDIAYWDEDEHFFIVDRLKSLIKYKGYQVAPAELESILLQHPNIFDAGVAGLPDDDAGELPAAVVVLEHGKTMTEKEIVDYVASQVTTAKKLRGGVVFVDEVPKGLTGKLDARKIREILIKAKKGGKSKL
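Purified P. pyralis luciferase, 10 nM final, with Km-level 10 uM D-luciferin and 10 uM ATP in 50 mM Tris acetate pH 7.5, 10 mM Mg acetate, 0.01% Tween-20, 0.05% BSA; 6-point qHTS titration about 60 µM downward; luminescence read.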
Rab9 prom act – activates the Rab9 promoter; 2.8% of 320,000 active; Huh7 Rab9 promoter-luciferase reporter, luminescence, 24 h; AID 485297; Potency, µM (top dose mostly 9.22 µM), for inactives: at the highest dose activation, negative = inhibition, usual class: activators; further: % of control where 0% means no effect; nearly all actives have a fitted effect of over 60% in size
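Luciferase signal after 10 min detection reagent at ambient indicates Rab9 promoter upregulation; stably transfected Huh7 cells were treated 24 h with compound in DMSO at 37 °C, 5% CO2.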
Starred values were filed as active, the others as inactive; ? = inconclusive; · = no result given; [ ] = dose if it differs, or a comment. An excerpt weighted towards active compounds, which were near 9.3% of everything screened. The call rests on the fitted dose curve; in most records, active means well fitted curve in the direction sought with a large enough effect; inconclusive means small, poorly fitted or top-dose-only effect, or another doubt; inactive means no such curve, though single readings can be large; an effect the other way counts as inactive or inconclusive. Potency means the concentration at half of the fitted maximal effect.

SMILES	ELG1 repair inh	ELG1 genotox	SMN2 splice enh	NPC1 prom act	FLuc modulator	Rab9 prom act
COc1ccc(NC(=O)c2sc(=S)[nH]c2N)cc1	?	11%	?	2%	17µM*	21%
O=C(Oc1ccc2c(c1)OCO2)c1ccc(F)cc1Cl	?	6%	-12%	4%	2.7µM*	?
COC(=O)c1c(NC(=O)c2c(OC)cccc2OC)sc2c1CCCC2	·	·	4%	·	?	·
CSc1nnc2[nH]c(=O)cc(C)n12	·	·	·	·	7%	·
S=c1nc2ccccc2c2nc(-c3ccccc3)[nH]n12	?	9%	-10%	?	27µM*	17%
COc1ccc(C(=O)CSc2nc3cc(C(=O)NC4CCCC4)ccc3c(=O)n2CC2CCCO2)cc1 (configuration not stated)	·	·	·	·	0%	·
Cc1cc(/C=C2\NC(=O)NC2=O)c(C)n1-c1cccnc1	8%	17%	·	22%	15µM*	1%
COc1ccc(OC)c(-n2nnnc2SCC(=O)Nc2ccc(C(=O)N3CCCCC3)cc2)c1	23µM*	-10%	-37%	-1%	-13%	-3%
N/C(=N\OC(=O)c1ccncc1)c1cccc([N+](=O)[O-])c1	?	17%	·	18%	?	20%
CC(=O)c1ccc(S(=O)(=O)Oc2ccc(C(=O)O)cc2Cl)cc1	-2%	1%	·	·	·	·
CC1Cc2ccccc2N1C(=O)COC(=O)/C=C/c1ccc(F)cc1 (configuration not stated)	?	1%	·	-7%	4%	-1%
Cc1cccc(NC(=O)Nc2ccc(Cl)cc2)n1	?	16%	·	25%	?	?
COCCN(C(=O)CCl)C(C(=O)NC1CCCCC1)c1ccccc1C (configuration not stated)	21µM*	-12%	?	-13%	1%	-44%
NC(=O)c1ccccc1NC(=O)/C=C/c1cccc(Cl)c1	?	7%	11µM*	3.2µM*	6.7µM*	2.2µM*
CCc1ccc(S(=O)(=O)NCCOc2cccc3cccnc23)cc1	-23%	-14%	·	1%	0%	0%
CCOC(=O)C1CCN(c2ncnc3c2[nH]c2cccc(OC)c23)CC1	?	-16%	5%	0%	-19%	5%
Cc1noc(C)c1CCC(=O)N1CCCC(CCC(=O)NCc2ccccc2F)C1 (configuration not stated)	4%	0%	8%	0%	-1%	2%
O=C(Nc1ccc2c(c1)OCCO2)c1ccc(Cl)cc1	?	?	·	0.71µM*	1.5µM*	0.45µM*
O=C(Nc1ccc(-c2noc(-c3cccs3)n2)cc1)c1cccnc1	?	?	1.3µM*	1µM*	4.8µM*	0.45µM*
COCCn1c(C)cc(C(=O)COC(=O)c2ccc(S(=O)(=O)N(C)C)cc2)c1C	8%	4%	·	·	·	·
COc1ccc(CNC(=O)Cn2nc3c(cc2=O)CCCC3)cc1	·	·	·	·	-1%	·
Fc1ccc(-n2[nH]nnc2=S)cc1N1CCCC1	28%	13%	1%	16%	24µM*	15%
CCCCNC(=S)N/N=C/c1sccc1C	1%	3%	25%	10%	-13%	0%
Cc1ccc(NC(=O)CSc2ccccc2NC(=O)c2ccccc2Cl)cc1Cl	23µM*	-11%	-16%	-4%	-18%	-2%
CC1CCN(C(=O)Nc2ccc3nsnc3c2)CC1	0%	?	13%	?	13µM*	4.5µM*
SMILES	ELG1 repair inh	ELG1 genotox	SMN2 splice enh	NPC1 prom act	FLuc modulator	Rab9 prom act
CN(C(=O)COC(=O)CNC(=O)c1sc2ccccc2c1Cl)C1CCS(=O)(=O)C1 (configuration not stated)	18%	-2%	·	·	·	·
CCN(Cc1ccncc1)S(=O)(=O)c1ccc(C(C)=O)cc1	6.5µM*	2%	-45%	-8%	-2%	-26%
Cc1ccc(N=C2C(=O)Nc3ccc(C)c(Br)c32)cc1	14%	-3%	·	2%	12µM*	0%
Cc1cccc(N2CCN(C(=O)Cn3c(C)c4cnn(-c5ccccc5)c(=O)c4c3C)CC2)c1C	·	·	-12%	·	5%	·
CCOc1ccc(/C=N/N(C)c2ccccc2)cc1OC	?	4.6µM*	25µM*	?	4.8µM*	3.2µM*
O=[N+]([O-])c1ccc(Nc2nc(N/N=C/c3cccc(F)c3)nc(N3CCCC3)n2)cc1	4.6µM*	-9%	-6%	-2%	-2%	-2%
COc1c(Cl)cccc1-c1cn2ccccc2n1	?	4.1µM*	·	0.79µM*	0.54µM*	1.3µM*
COc1ccc(CNC(=O)CCc2cn(C)c3ccccc23)cc1	·	·	·	·	-13%	·
CCOC(=O)c1cc(C(=O)Nc2sc3c(c2C#N)CCCC3)nn1C	-1%	7%	·	2%	4.8µM*	?
O=C(NCCc1c[nH]c2ccccc12)c1cnc2sccn2c1=O	?	8.2µM*	14µM*	3.5µM*	15µM*	4.5µM*
COc1ccc(-c2cc3nc(C)cc(NCCO)n3n2)cc1	?	9%	-17%	-1%	11µM*	?
O=C(Nc1sc2c(c1C(=O)N1CCOCC1)CCCCC2)c1cccnc1	-3%	3%	-9%	-2%	4%	-5%
COc1ccccc1-n1cnc2cc(NCc3ccccc3O)ccc21	?	6%	·	-2%	?	13%
CCOc1cc(C(=O)NC(=S)Nc2ccc(Cl)c(C(=O)O)c2)cc(OCC)c1OCC	14%	1%	·	-13%	-1%	1%
Cc1ccc(C(=O)NCC(c2cccnc2)N2CCc3ccccc3C2)cc1C (configuration not stated)	·	·	·	·	2.7µM*	·
Cc1ccccc1-c1nc(CS(=O)(=O)CC(=O)NCC(C)c2ccccc2)c(C)o1 (configuration not stated)	·	·	6%	·	-18%	·
CSc1ccc(CCNC(=O)c2ccc(-c3nc(COc4ccccc4)c(C)o3)cc2)cc1	·	·	·	·	1%	·
C[C@H]1CN([C@@H](C)CO)C(=O)Cc2cc(NC(=O)CCC(F)(F)F)ccc2O[C@H]1CN(C)S(=O)(=O)c1ccc(Cl)cc1	?	12%	·	·	·	·
C#CCOCCOCCOCCNc1nc(N2CCN(C(=O)[C@H](CCCCN)n3cc([C@@H](N)CO)nn3)CC2)nc(N2CCN(C(=O)[C@H](Cc3cc4ccccc4[nH]3)n3cc([C@@H](N)CC(C)C)nn3)CC2)n1	14%	8%	·	-1%	-1%	10%
O=C(C[C@@H]1C/C=C\C[C@@H](Cc2ccc(F)cc2)C(=O)OC[C@@H]2CCCN2C1=O)N[C@H](CO)Cc1ccccc1	-2%	-4%	·	·	·	·
C[C@@H]1CN([C@H](C)CO)C(=O)Cc2cc(NC(=O)Nc3ccccc3)ccc2O[C@@H]1CN(C)Cc1ccc2c(c1)OCO2	16µM*	-13%	·	·	·	·
O=C(CCS(=O)(=O)c1cc(Br)cc2c1N(C(=O)C1CC1)CC2)Nc1ccc(F)cc1	·	·	24%	·	0%	·

Screens deposited in PubChem BioAssay by National Center for Advancing Translational Sciences (NCATS).
